# Measured values taken from PubChem BioAssay (NCATS).
# Inconclusive results are not listed. Entries that show only a call come without a potency. Calls of active or inactive are those of the source. The call rests on the fitted dose curve; in most records, active means well fitted curve in the direction sought with a large enough effect; inconclusive means small, poorly fitted or top-dose-only effect, or another doubt; inactive means no such curve, though single readings can be large; an effect the other way counts as inactive or inconclusive. Where a SMILES comes first, the peptide text is derived from it. [ ]: non-standard residue; d: D form. The star is where a group is joined. Dolaproine = CO[C@@H]([C@@H]1CCCN1)[C@@H](C)C(=O)O; Dil = CC[C@H](C)[C@H](NC)[C@@H](CC(=O)O)OC; Doe = c1ccc(C[C@H](N*)c2nccs2)cc1; Aib = CC(C)(N)C(=O)O
# Assays:
# [1] = P-glycoprotein substrates identified in KB-8-5-11 adenocarcinoma cell line, qHTS therapeutic library screen (AID 1346987); further: nearly all actives have a fitted effect of over 65% in size; further: potency means the concentration at half of the fitted maximal effect
# Procedure, shortened: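 KB-8-5-11, a colchicine-selected P-gp-overexpressing KB-3-1 subline, was grown without colchicine for the assay. Cells were seeded at 500 cells/well, dosed in concentration-response and incubated 72 h at 37 degree C, 5% CO2. Viability was read by CellTiter-Glo luminescence.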
# [2] = system: Zika virus NS2B-NS3 protease (linked construct); assay: Primary screen NINDS Rhodamine qHTS for Zika virus inhibitors (AID 1347160); further: nearly all actives have a fitted effect of over 55% in size
# Procedure, shortened: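 Kinetic fluorescence (Ex 480 nm, Em 540 nm) over 15 min with 1.5 microM Rhodamine110 peptide and 25 nM linked protease.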
# [3] = molecular target: Calcium and integrin-binding protein 1 (Homo sapiens) (UniProt Q99828); assay: Primary qHTS for Identification of Calcium Integrin Binding Protein 1 (CIB1) Competitor (AID 1508620);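 further: GST tagged CIB1 binding a fluorescein labelled alphaIIb integrin peptide tracer; top concentration of the series differs between compounds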
# Procedure, shortened: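 Fluorescence polarization competition: CIB1-GST (1 uM final) preincubated with compound 15 min at room temperature, then FITC-labeled alphaIIb peptide (100 nM final) added for another 15 min. Polarization read at Ex 480/Em 540.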
# [4] = molecular target: Glutathione peroxidase 1 (Homo sapiens) (UniProt P07203); assay: Primary qHTS Assay for Inhibitors of Recombinant Selenoprotein Glutathione Peroxidase 1 (GPX1) (AID 1845191); further: nearly all actives have a fitted effect of over 65% in size
# Procedure, shortened: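 Recombinant GPX1 (10 nM final) was preincubated with compound for 30 min at room temperature, then reacted with 1 mM GSH, 0.5 mM CHP, 0.5 mM NADPH and 100 nM glutathione reductase; NADPH fluorescence (340/450 nm) was read at 0 and 15 min.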
# [5] = molecular target: Phospholipid hydroperoxide glutathione peroxidase GPX4 (Homo sapiens) (UniProt P36969); assay: Primary qHTS Assay for Inhibitors of Recombinant Selenoprotein Glutathione Peroxidase 4 (GPX4) (AID 1845192); further: nearly all actives have a fitted effect of over 65% in size
# Procedure, shortened: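 GR-coupled readout: 100 nM GR, 1 mM GSH, 0.5 mM NADPH; NADPH fluorescence (ex 340/em 450 nm) read at t=0 and after 15 min RT. GPX4 200 nM, preincubated 30 min with compound; substrate 0.5 mM CHP.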
# [6] = molecular target: Luciferin 4-monooxygenase (Photinus pyralis) (UniProt P08659); assay: Primary firefly luciferase (FLuc) qHTS assay for identification of artifact compounds. (AID 1845220); details: outcome: dose series up to 54.1 µM unless noted; further: nearly all actives have a fitted effect of over 60% in size
# Procedure, shortened: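 Reaction readout was CCD-imaged luminescence, taken 5 min after adding 10 nM purified firefly enzyme to compound-treated wells holding 10 uM luciferin and ATP in pH 7.6 buffer.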
# [7] = system: Nanoluciferase (engineered Oplophorus gracilirostris luciferase); assay: Primary Nanoluciferase (NLuc) qHTS assay for identification of artifact compounds. (AID 1845222);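 further: NLuc secreted into diluted conditioned medium of S16 cells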
# Procedure, shortened: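 Concentration-response data were obtained by luminescence after 5 min with Nano-Glo substrate at 1:100. The enzyme was diluted S16 NLuc-expressing cell medium, preincubated with compound for 15 min at RT. Curves were fitted with a 4-parameter Hill model.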
# [8] = system: CRL-7250; assay: Cytotoxic Profiling of Annotated Libraries Using Quantitative High-Throughput Screening (AID 1296008); details: Five cell lines viability, CellTiter-Glo ATP luminescence, 48-72 h; max response: hits give low values; further: nearly all actives have a fitted effect of over 60% in size; further: potency means the concentration at half of the fitted maximal effect
# Procedure, shortened: (§1)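 Compounds were pin-transferred onto cells and incubated 48 or 72 hr at 37 degree Celsius, 95% humidity. CellTiter-Glo was added, plates sat 10 min at room temperature, then ATP-coupled luminescence was imaged as the viability read-out.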
# [9] = system: NIH3T3; assay: as above; details: Five cell lines viability, CellTiter-Glo ATP luminescence, 48-72 h; max response: hits give low values
# Procedure, shortened: as §1
# [10] = system: C33A; assay: Primary qHTS to identify gynecologic anti-cancer compounds using libraries of approved drugs and bioactive compounds (AID 1345084); details: Gynecologic cancer cell panel viability, ATPlite luminescence, 48 h; series mostly up to 57.5 µM; further: nearly all actives have a fitted effect of over 55% in size; further: potency means the concentration at half of the fitted maximal effect
# Procedure, shortened: (§2)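 Cells, 1,000 per well, plated 16 h, then exposed 48 h at 37 C to compounds. Viability by ATPlite luminescence after 15 min at room temperature.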
# [11] = system: CAOV3; assay: as above; details: Gynecologic cancer cell panel viability, ATPlite luminescence, 48 h; series mostly up to 57.5 µM
# Procedure, shortened: as §2
# [12] = system: CASKI; assay: as above; details: Gynecologic cancer cell panel viability, ATPlite luminescence, 48 h; series mostly up to 57.5 µM
# Procedure, shortened: as §2
# [13] = system: Es-2; assay: as above; details: Gynecologic cancer cell panel viability, ATPlite luminescence, 48 h; series mostly up to 57.5 µM
# Procedure, shortened: as §2
# [14] = system: HeLa; assay: as above; details: Gynecologic cancer cell panel viability, ATPlite luminescence, 48 h; series mostly up to 57.5 µM
# Procedure, shortened: as §2
# [15] = system: Hek293T; assay: as above; details: Gynecologic cancer cell panel viability, ATPlite luminescence, 48 h, control line for the selectivity index; series mostly up to 57.5 µM
# Procedure, shortened: as §2
# [16] = system: JEG-3; assay: as above; details: Gynecologic cancer cell panel viability, ATPlite luminescence, 48 h; series mostly up to 57.5 µM
# Procedure, shortened: as §2
# [17] = system: OV90; assay: as above; details: Gynecologic cancer cell panel viability, ATPlite luminescence, 48 h; series mostly up to 57.5 µM
# Procedure, shortened: as §2
# [18] = system: PA-1; assay: as above; details: Gynecologic cancer cell panel viability, ATPlite luminescence, 48 h; series mostly up to 57.5 µM
# Procedure, shortened: as §2
# [19] = system: Tov-21-G; assay: as above; details: Gynecologic cancer cell panel viability, ATPlite luminescence, 48 h; series mostly up to 57.5 µM
# Procedure, shortened: as §2
# [20] = system: Tov112D; assay: as above; details: Gynecologic cancer cell panel viability, ATPlite luminescence, 48 h; series mostly up to 57.5 µM
# Procedure, shortened: as §2
# Phospholipid hydroperoxide glutathione peroxidase GPX4 (Homo sapiens), sequence (P36969 whole entry, looked up): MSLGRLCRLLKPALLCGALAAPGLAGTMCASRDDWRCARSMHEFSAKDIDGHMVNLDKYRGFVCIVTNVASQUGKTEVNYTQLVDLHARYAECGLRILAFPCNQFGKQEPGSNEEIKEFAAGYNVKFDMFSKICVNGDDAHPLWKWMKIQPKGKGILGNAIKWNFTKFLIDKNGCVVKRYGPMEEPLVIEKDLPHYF
# Glutathione peroxidase 1 (Homo sapiens), sequence (P07203 whole entry, looked up): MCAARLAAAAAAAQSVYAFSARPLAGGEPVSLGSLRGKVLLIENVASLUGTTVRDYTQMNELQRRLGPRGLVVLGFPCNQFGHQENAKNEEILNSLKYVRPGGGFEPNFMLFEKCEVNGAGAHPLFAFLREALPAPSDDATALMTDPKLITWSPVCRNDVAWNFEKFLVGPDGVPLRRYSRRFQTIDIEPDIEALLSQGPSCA
# Calcium and integrin-binding protein 1 (Homo sapiens), sequence (Q99828 whole entry, looked up): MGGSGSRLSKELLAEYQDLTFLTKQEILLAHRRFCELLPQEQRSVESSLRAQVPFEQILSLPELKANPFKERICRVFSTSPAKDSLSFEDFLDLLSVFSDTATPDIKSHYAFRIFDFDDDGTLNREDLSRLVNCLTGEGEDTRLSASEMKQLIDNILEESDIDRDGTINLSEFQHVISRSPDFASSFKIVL
structure (smiles),measurement,setting,value
C=C1CC[C@H]2[C@@H](/C=C(\C)C(=O)[C@@]3(OC(C)=O)C[C@H](C)[C@H](OC(=O)c4ccccc4)[C@@H]3[C@H]1OC(C)=O)C2(C)C,Potency,[1],inactive
same,Potency,[2],inactive
same,Potency,[3],inactive
same,Potency,[4],inactive
same,Potency,[5],inactive
same,outcome,[6],inactive
same,Potency,[7],inactive
same,max response,[8],1.55% (inactive)
same,max response,[9],-4.22% (inactive)
same,Potency,[10],inactive
same,Potency,[11],inactive
same,Potency,[12],inactive
same,Potency,[13],inactive
same,Potency,[14],inactive
same,Potency,[15],inactive
same,Potency,[16],inactive
same,Potency,[17],inactive
same,Potency,[18],inactive
same,Potency,[19],inactive
same,Potency,[20],inactive
CC[C@H](C)[C@@H]([C@@H](CC(=O)N1CCC[C@H]1[C@H](OC)[C@@H](C)C(=O)N[C@@H](Cc1ccccc1)c1nccs1)OC)N(C)C(=O)[C@@H](NC(=O)C(C)(C)N)C(C)C (H-[Aib]V[Dil][Dolaproine]-Doe),Potency,[1],146 nM (active)
same,Potency,[2],inactive
same,Potency,[3],inactive
same,Potency,[4],inactive
same,Potency,[5],inactive
same,outcome,[6],inactive
same,Potency,[7],inactive
same,max response,[9],-54.1% (inactive)
same,Potency,[11],inactive
same,Potency,[15],inactive
CN1CN(c2ccccc2)C2(CCN(CCCC(=O)c3ccc(F)cc3)CC2)C1=O,Potency,[3],inactive
same,Potency,[4],inactive
same,Potency,[5],inactive
same,Potency,[7],inactive
same,Potency,[11],inactive
same,Potency,[12],inactive
same,Potency,[13],inactive
same,Potency,[14],inactive
same,Potency,[15],inactive
same,Potency,[16],inactive
same,Potency,[18],inactive
same,Potency,[19],inactive
same,Potency,[20],inactive
CO[C@H]1C[C@H](O[C@H]2CC[C@]3(CO)[C@H]4CC[C@]5(C)[C@@H](C6=CC(=O)OC6)CC[C@]5(O)[C@@H]4CC[C@]3(O)C2)O[C@H](C)[C@H]1O,Potency,[1],22.4 nM (active)
same,Potency,[2],inactive
same,Potency,[3],inactive
same,Potency,[4],inactive
same,Potency,[5],inactive
same,outcome,[6],inactive
same,Potency,[7],inactive
same,Potency,[8],70.9 nM (active)
same,max response,[9],1.22% (inactive)
same,Potency,[10],89.1 nM (active)
same,Potency,[11],355 nM (active)
same,Potency,[12],891 nM (active)
same,Potency,[13],199 nM (active)
same,Potency,[14],199 nM (active)
same,Potency,[15],224 nM (active)
same,Potency,[17],1 µM (active)
same,Potency,[18],112 nM (active)
same,Potency,[19],141 nM (active)
same,Potency,[20],31.6 nM (active)
CO[C@@H]1[C@@H](O)[C@@H](O[C@H]2CC[C@]3(C=O)C4CC[C@]5(C)[C@@H](C6=CC(=O)OC6)CC[C@]5(O)[C@@H]4CC[C@H]3C2)O[C@@H](C)[C@H]1O[C@@H]1O[C@H](CO[C@@H]2O[C@H](CO)[C@@H](O)[C@H](O)[C@H]2O)[C@@H](O)[C@H](O)[C@H]1O (some centres not stated),Potency,[1],3480 nM (active)
same,Potency,[2],inactive
same,Potency,[3],inactive
same,Potency,[4],inactive
same,Potency,[5],inactive
same,"activity change, negative = inhibition",[6],-6.08% [at 11.6 µM] (inactive)
same,"activity, negative = inhibition",[7],1.53% [at 11.6 µM] (inactive)
same,Potency,[8],2190 nM (active)
same,outcome,[9],inactive
same,Potency,[10],3550 nM (active)
same,"activity change, negative = cytotoxicity",[11],-17.5% [at 11.6 µM] (inactive)
same,"activity change, negative = cytotoxicity",[12],13.6% [at 11.6 µM] (inactive)
same,Potency,[13],2000 nM (active)
same,"activity change, negative = cytotoxicity",[16],-2.75% [at 11.6 µM] (inactive)
same,"activity change, negative = cytotoxicity",[17],8.02% [at 11.6 µM] (inactive)
same,Potency,[19],3550 nM (active)
same,Potency,[20],2510 nM (active)
C[C@H]1CCC[C@H](O)CCC/C=C/c2cc(O)cc(O)c2C(=O)O1,Potency,[2],inactive
same,Potency,[3],inactive
same,Potency,[4],inactive
same,outcome,[6],inactive
same,Potency,[7],inactive
same,outcome,[8],inactive
same,outcome,[9],inactive
same,Potency,[10],inactive
same,Potency,[11],inactive
same,Potency,[12],inactive
same,Potency,[13],inactive
same,Potency,[14],inactive
same,Potency,[15],inactive
same,Potency,[16],inactive
same,Potency,[17],inactive
same,Potency,[18],inactive
same,Potency,[19],inactive
same,Potency,[20],inactive
